Reference: PubChem BioAssay (NCI)
Compounds without any hit were thinned out: in the full panel of roughly 79,000, 15% have a hit. A number with no mark means an inactive call. The source made the active and inactive calls. No stated cut-off is given here; in the data, active means growth inhibition above about 70%; inactive means the rest.

Experiments:
[1] = NCI Yeast Anticancer Drug Screen. Data for the rad50 strain (AID 155);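 further: 0% = growth of vehicle-only cultures of the same strain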; details: S. cerevisiae rad50 strain growth inhibition, stronger effect = higher value
How it was run: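 Relative growth inhibition (compound vs vehicle) was measured in yeast with a defined repair-gene alteration.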

[2] = NCI Yeast Anticancer Drug Screen. Data for the mec2-1 strain (AID 157); details: S. cerevisiae mec2-1 strain, stronger effect = higher value
How it was run: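 mec2-1 yeast strain, carrying an alteration in DNA damage repair or cell cycle control, was exposed to compounds; growth inhibition was measured relative to vehicle-treated controls.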

[3] = NCI Yeast Anticancer Drug Screen. Data for the sgs1 mgt1 strain (AID 161);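 further: 0% = growth of cultures given vehicle only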; details: S. cerevisiae sgs1 mgt1 strain, stronger effect = higher value
How it was run: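 Compounds are added to genetically altered yeast, and growth is compared with cultures given vehicle alone to give percent inhibition.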

[4] = NCI Yeast Anticancer Drug Screen. Data for the cln2 rad14 strain (AID 165);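 further: 0% = growth equal to vehicle treated cultures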; details: S. cerevisiae cln2 rad14 strain, stronger effect = higher value
How it was run: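 Yeast carrying cln2 and rad14 alterations (cell cycle control and DNA damage repair) were exposed to compounds. Growth inhibition was measured against vehicle-treated controls.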

[5] = NCI Yeast Anticancer Drug Screen. Data for the bub3 strain (AID 167); details: S. cerevisiae bub3 mutant strain, stronger effect = higher value
How it was run: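 Screening used yeast with an engineered genetic alteration affecting cell cycle control. Compound-exposed cultures were compared with vehicle cultures, and reduced growth was taken as inhibition.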

[6] = NCI Yeast Anticancer Drug Screen. Data for the mlh1 rad18 strain (AID 175); details: S. cerevisiae mlh1 rad18 strain growth inhibition, stronger effect = higher value
How it was run: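 Growth inhibition of the yeast strain was measured after compound exposure and expressed relative to vehicle-treated controls. The strain carries defined defects in DNA damage repair.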

[7] = at 5.0 µM (retest, dose inferred, filed as 0.5)
[8] = at 50.0 µM (retest, dose inferred, filed as 5.0)

SMILES	growth inhibition [1, 7]	growth inhibition [1, 8]	growth inhibition ([1]; at 50.0 µM)	growth inhibition [2, 7]	growth inhibition [2, 8]	growth inhibition ([2]; at 50.0 µM)	growth inhibition [3, 7]	growth inhibition [3, 8]	growth inhibition ([3]; at 50.0 µM)	growth inhibition [4, 7]	growth inhibition [4, 8]	growth inhibition ([4]; at 50.0 µM)	growth inhibition [5, 7]	growth inhibition [5, 8]	growth inhibition ([5]; at 50.0 µM)	growth inhibition [6, 7]	growth inhibition [6, 8]	growth inhibition ([6]; at 50.0 µM)
CCCCCCCC[N+]12CN3CN(CN(C3)C1)C2	-5%	-21%	1.75%	-2%	-33%	4.1%	-6%	-28%	7.75%	2%	-38%	30.4%	1%	-25%	31.8%	-1%	-26%	16.9%
COCC(C#N)NC1CC(OC2CC(O)(C(=O)CO)Cc3c(O)c4c(c(O)c32)C(=O)c2c(OC)cccc2C4=O)OC(C)C1O (centres undefined)	63%	97% (active)	91.3% (active)	29%	98% (active)	89% (active)	52%	98% (active)	90.2% (active)	39%	96% (active)	88.7% (active)	43%	98% (active)	92.1% (active)	44%	97% (active)	89.8% (active)
COc1cc(C(CC(=O)N(CCCl)CCCl)c2ccc3c(c2)OCO3)cc(OC)c1OC (centres undefined)	3%	0%	6.9%	0%	-2%	10.1%	13%	2%	20.8%	0%	-15%	25.5%	2%	-2%	-2.7%	-2%	0%	46.1%
NNc1ccccc1	13%	97% (active)	98.6% (active)	1%	95% (active)	97.3% (active)	3%	98% (active)	98.8% (active)	0%	96% (active)	96.8% (active)	9%	98% (active)	96.2% (active)	15%	98% (active)	98.6% (active)
Cc1cc(N(CCCl)CCCl)ccc1C1N(Cc2ccc(N(CCCl)CCCl)cc2Cl)CCCN1Cc1ccc(N(CCCl)CCCl)cc1Cl	81% (active)	96% (active)	97.8% (active)	75% (active)	96% (active)	99.2% (active)	57%	95% (active)	98.2% (active)	77% (active)	93% (active)	97.5% (active)	74% (active)	96% (active)	97.7% (active)	99% (active)	93% (active)	98.6% (active)
O=C(N/N=C/c1cc(Br)cc(Br)c1[O-])c1ccccc1O.O=C(N/N=C/c1cc(Br)cc(Br)c1[O-])c1ccccc1O.[Co+2]	93% (active)	97% (active)	94.6% (active)	95% (active)	96% (active)	95.7% (active)	91% (active)	98% (active)	94.8% (active)	82% (active)	97% (active)	92.5% (active)	90% (active)	97% (active)	95.5% (active)	95% (active)	96% (active)	96% (active)
CSCCC([NH-])C(=O)O.CSCCC([NH-])C(=O)O.[Zn+2] (centres undefined)	2%	1%	98.2% (active)	1%	1%	99.2% (active)	2%	-1%	99.2% (active)	4%	-6%	99.2% (active)	4%	6%	99% (active)	4%	3%	99.3% (active)
COC12C(COC(N)=O)C3=C(C(=O)C(C)=C(NC(C)C)C3=O)N1CC1NC12 (centres undefined)	5%	59%	47.6%	10%	72% (active)	47.9%	13%	61%	48%	2%	76% (active)	52%	1%	35%	30.4%	31%	92% (active)	78.6% (active)
C/C(=N\N=C(/[Se])N1CCC(C)CC1)c1ccccn1	27%	94% (active)	94.5% (active)	24%	91% (active)	96% (active)	9%	71% (active)	99.2% (active)	4%	-9%	47%	6%	20%	84.5% (active)	4%	76% (active)	98% (active)
Cc1ccc(S(=O)(=O)N=S(=O)(CCCl)CCCl)cc1	16%	98% (active)	94% (active)	17%	97% (active)	88.5% (active)	25%	99% (active)	97.5% (active)	18%	94% (active)	62.9%	9%	89% (active)	47.4%	27%	98% (active)	96.7% (active)
CNP1(=O)OC(c2ccccc2)=CCN1CCCl (centres undefined)	3%	-1%	76.3% (active)	-2%	10%	47.6%	5%	-1%	58.8%	0%	6%	-30.3%	0%	-2%	23.9%	0%	5%	71.2% (active)
NC(=S)C1=C(N)Oc2c(c(=O)oc3ccccc23)C1c1ccc(Br)cc1 (centres undefined)	-7%	66%	20.1%	10%	73% (active)	53.7%	10%	76% (active)	57.9%	16%	85% (active)	21.4%	7%	90% (active)	62.6%	-2%	91% (active)	62.5%
O=[As]c1ccccc1O (centres undefined)	1%	96% (active)	96.6% (active)	0%	98% (active)	98.1% (active)	2%	98% (active)	90.3% (active)	-9%	98% (active)	92.2% (active)	-5%	97% (active)	97.3% (active)	-1%	98% (active)	96.5% (active)
